For test [1], the target named is CCAAT/enhancer-binding protein beta (Homo sapiens) (UniProt P17676). The test can be described thus: ATG_C_EBP_CIS: Attagene CIS-FACTORIAL HepG2 Assay for human CCAAT/Enhancer Binding Protein (C/EBP) beta (AID 2282927). Conditions: HepG2 Attagene cis-factorial transcription factor reporter; actives raise or lower the signal. Summed up: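 HepG2 transiently transfected with multiplexed reporter units under cis-regulatory promoters reporting endogenous C/EBPb activity. After 24 h exposure, reporter mRNA assayed by RT-PCR, fluorescent labelling, HpaI digestion and capillary electrophoresis; bidirectional fitting versus DMSO.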
CCAAT/enhancer-binding protein beta (Homo sapiens), sequence (P17676 whole entry, looked up): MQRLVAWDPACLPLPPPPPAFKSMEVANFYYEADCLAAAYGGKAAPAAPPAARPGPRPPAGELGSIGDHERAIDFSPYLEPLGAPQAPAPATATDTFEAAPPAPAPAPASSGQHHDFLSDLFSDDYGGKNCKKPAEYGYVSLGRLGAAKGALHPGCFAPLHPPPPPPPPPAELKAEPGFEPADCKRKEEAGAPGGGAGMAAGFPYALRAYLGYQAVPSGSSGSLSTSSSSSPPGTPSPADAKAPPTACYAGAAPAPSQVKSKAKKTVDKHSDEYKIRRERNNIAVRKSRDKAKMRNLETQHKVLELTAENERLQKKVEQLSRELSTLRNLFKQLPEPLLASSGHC

Test [2] in a line: ATG_DR4_LXR_CIS: Attagene CIS-FACTORIAL HepG2 Assay for human Liver X Receptor (LXR), DR4 submotif (AID 2282929). Conditions: HepG2 Attagene DR4 cis-reporter, mRNA transcription; actives raise or lower the signal. Summed up: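 Total RNA from 24 h-treated, MRTU-transfected HepG2 cells underwent reverse transcription, PCR, fluorescent primer extension and restriction digestion before capillary electrophoresis. Both increases and decreases in reporter signal were fitted against DMSO.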

Test [3] is described as follows: ATG_AP_2_CIS: Attagene CIS-FACTORIAL HepG2 Assay for human Activator Protein 2 (AP-2) (AID 2282932). Conditions: HepG2 AP-2 cis-reporter, Attagene transcription factor profiling; actives raise or lower the signal. Summed up:
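Liver-derived HepG2 line, cis-reporter system measuring endogenous factors; 24 h dosing; reporter mRNA detected by fluorescent RT-PCR and capillary electrophoresis.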

For test [4], the target named is Transcription factor E2F1 (Homo sapiens) (UniProt Q01094). The test can be described thus: ATG_E2F_CIS: Attagene CIS-FACTORIAL HepG2 Assay for human E2F Transcription Factor 1 (AID 2282935). The following applies: HepG2 Attagene cis-reporter, E2F reporter RNA transcripts; actives raise or lower the signal. The method in brief:
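Liver-derived HepG2 cells expressing transfected promoter-driven reporter units received test chemical for 24 hours. Signal gains or losses were fitted bidirectionally against DMSO.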

Test [5] can be described thus: ATG_E_Box_CIS: Attagene CIS-FACTORIAL HepG2 Assay for human Enhancer Box (E-box) (AID 2282936). Conditions: HepG2 E-box cis-reporter transcription, actives raise or lower the signal. Summed up:
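In this cell-based setup, HepG2 cells bearing transfected promoter-driven reporter units were exposed to chemicals for 24 h; reporter transcripts were amplified, 6-FAM-labelled, cut with HpaI and sized by capillary electrophoresis.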

A short description of test [6]: ATG_M_19_CIS: Attagene CIS-FACTORIAL HepG2 Assay for M19 Transcription Factor (Internal Marker) (AID 2282939). Conditions: HepG2 Attagene CIS-FACTORIAL M19 internal marker reporter; actives raise or lower the signal. The method in brief: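 Chemical-treated HepG2 (24 h) with MRTU constructs; reporter transcripts detected by fluorescent RT-PCR fragment analysis on capillary electrophoresis. Internal background marker, DMSO as baseline.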

Test [7] in a line: ATG_GLI_CIS: Attagene CIS-FACTORIAL HepG2 Assay for human Zinc Finger Protein GLI1 (AID 2282945). The following applies: HepG2, Attagene cis-factorial reporter mRNA, GLI element; actives raise or lower the signal. Summed up:
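Transiently transfected HepG2 cells report endogenous transcription factor activity via cis-element-driven reporter units. After 24 h compound exposure, reporter mRNA was measured by RT-PCR with capillary electrophoresis; bidirectional fitting against DMSO baseline.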

Test [8] can be described thus: ATG_ISRE_CIS: Attagene CIS-FACTORIAL HepG2 Assay for human Interferon Regulatory Factor 1 (IRF1) binding to an Interferon-Stimulated Response Element (ISRE) (AID 2282948). The following applies: HepG2 ISRE cis-reporter (Attagene), mRNA transcription readout; actives raise or lower the signal. Summed up:
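Endogenous transcription factor activity read as reporter transcript abundance via RT-PCR and capillary electrophoresis. HepG2 cells transiently transfected, 24 h chemical exposure. Gain or loss fitted against DMSO baseline.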

Test [9] can be described thus: ATG_M_32_CIS: Attagene CIS-FACTORIAL HepG2 Assay for M32 Transcription Factor (Internal Marker) (AID 2282949).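 Also: background control marker of the multiplexed CIS panel rather than a real target.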 Conditions: HepG2 Attagene cis-factorial M32 reporter, mRNA; actives raise or lower the signal. Summed up: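 HepG2 transfectants (cis-regulated reporter transcription units) dosed 24 h. Reporter mRNA by RT-PCR plus CE, analysed as gain or loss relative to DMSO.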

The nature of test [10]: ATG_PXRE_CIS: Attagene CIS-FACTORIAL HepG2 Assay for human Pregnane X Receptor Element (PXRE) (AID 2282957). Conditions: HepG2 Attagene CIS-FACTORIAL PXRE reporter, mRNA; actives raise or lower the signal. Summed up:
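Bidirectional activity, baselined to DMSO, derived from reporter mRNA fluorescence (RT-PCR plus capillary electrophoresis) in HepG2 cells bearing cis-promoter reporter units, 24 h exposure.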

The nature of test [11]: ATG_Sox_CIS: Attagene CIS-FACTORIAL HepG2 Assay for human SRY-box transcription factor (SOX) (AID 2282960). The following applies: HepG2 Attagene cis-factorial SOX reporter, mRNA; actives raise or lower the signal. Summed up: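 HepG2, cis reporter units, 24 h exposure. Reporter mRNA: RT-PCR → FAM labelling → HpaI → CE fluorescence. Bidirectional fit vs DMSO.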
Test [12] deals with Transcription factor Sp1 (Homo sapiens) (UniProt P08047). Nature of the test: ATG_Sp1_CIS: Attagene CIS-FACTORIAL HepG2 Assay for human Specificity Protein 1 (Sp1) (AID 2282961). Conditions: HepG2 Sp1 cis-reporter transcription, actives raise or lower the signal. Summed up: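 Liver-derived HepG2 cells, cis-element reporter library, 24 h treatment; RNA isolated, cDNA amplified with reporter-specific primers, FAM-labeled fragments sized on capillary analyzer. DMSO baseline, bidirectional curve fit.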
Transcription factor Sp1 (Homo sapiens), sequence (P08047 whole entry, looked up, the tested form may be a part): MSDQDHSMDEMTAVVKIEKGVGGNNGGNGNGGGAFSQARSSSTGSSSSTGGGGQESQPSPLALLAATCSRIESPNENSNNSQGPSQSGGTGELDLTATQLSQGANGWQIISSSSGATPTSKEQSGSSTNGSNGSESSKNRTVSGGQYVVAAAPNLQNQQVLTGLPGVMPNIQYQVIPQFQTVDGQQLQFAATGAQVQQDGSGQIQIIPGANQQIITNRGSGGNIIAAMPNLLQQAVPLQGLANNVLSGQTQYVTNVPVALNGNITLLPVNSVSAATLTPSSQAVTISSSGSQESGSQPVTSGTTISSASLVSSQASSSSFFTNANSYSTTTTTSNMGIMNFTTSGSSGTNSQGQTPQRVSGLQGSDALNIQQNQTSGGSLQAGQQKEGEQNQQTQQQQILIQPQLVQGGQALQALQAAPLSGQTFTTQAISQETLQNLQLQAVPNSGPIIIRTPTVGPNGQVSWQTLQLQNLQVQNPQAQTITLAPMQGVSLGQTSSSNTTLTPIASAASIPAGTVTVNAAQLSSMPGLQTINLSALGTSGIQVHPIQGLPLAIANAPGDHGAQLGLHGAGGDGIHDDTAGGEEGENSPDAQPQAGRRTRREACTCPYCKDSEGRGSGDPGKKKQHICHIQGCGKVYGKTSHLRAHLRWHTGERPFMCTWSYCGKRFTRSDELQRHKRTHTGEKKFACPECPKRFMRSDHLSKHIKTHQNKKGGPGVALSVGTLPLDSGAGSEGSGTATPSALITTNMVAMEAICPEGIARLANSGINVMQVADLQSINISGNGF

Test [13] deals with Signal transducer and activator of transcription 3 (Homo sapiens) (UniProt P40763). The test can be described thus: ATG_STAT3_CIS: Attagene CIS-FACTORIAL HepG2 Assay for human Signal Transducer and Activator of Transcription 3 (STAT3) (AID 2282963). The following applies: HepG2, Attagene cis-factorial STAT3 reporter transcription; actives raise or lower the signal. Summed up:
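Fluorescence intensity of 6-FAM-labelled reporter fragments, separated by capillary electrophoresis after RT-PCR, gave the signal. Cells were HepG2 transfected with cis-element reporter units and treated 24 h; fitting was bidirectional relative to DMSO.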

Test [14] in a line: ATG_TA_CIS: Attagene CIS-FACTORIAL HepG2 Assay for human TA Basal Promoter (AID 2282964). The following applies: HepG2 Attagene CIS-factorial TA basal promoter reporter; actives raise or lower the signal. Summed up:
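Background internal-marker endpoint from a 52-component HepG2 cis-reporter panel. Cells treated 24 h; reporter transcripts quantified via RT-PCR and CE fluorescence against DMSO baseline.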

Test [15] is described as follows: ATG_TCF_b_cat_CIS: Attagene CIS-FACTORIAL HepG2 Assay for human T-Cell-Factor with beta-catenin (TCF/b-cat) (AID 2282965). The following applies: HepG2 TCF/beta-catenin cis-reporter transcription, actives raise or lower the signal. The method in brief: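 HepG2 cells transiently transfected with cis-promoter-driven multiplexed reporter units; reporter mRNA measured 24 h after dosing by RT-PCR, FAM labelling, HpaI digestion and capillary electrophoresis. Bidirectional fitting relative to DMSO baseline.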

Test [16] is described as follows: ATG_TAL_CIS: Attagene CIS-FACTORIAL HepG2 Assay for human TAL Basal Promoter (AID 2282966).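 Also: background control endpoint measuring basal TAL promoter reporter mRNA not a specific factor.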 Conditions: HepG2 Attagene cis-factorial TAL promoter reporter; actives raise or lower the signal. The method in brief: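 Human hepatoma HepG2 cells, transfected with promoter-regulated reporter units, were treated 24 h. Reporter transcript levels, measured through RT-PCR and capillary electrophoresis, were fitted for gain or loss relative to DMSO.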

Test [17] concerns the target X-box-binding protein 1 (Homo sapiens) (UniProt P17861). Nature of the test: ATG_Xbp1_CIS: Attagene CIS-FACTORIAL HepG2 Assay for human X-box Binding Protein 1 (XBP1) (AID 2282972). Conditions: HepG2 XBP1 cis-element reporter, Attagene multiplex; actives raise or lower the signal. The method in brief: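 Reporter transcripts were quantified by RT-PCR with fluorescent primer extension and capillary electrophoresis after 24 h chemical exposure. Cells: transiently transfected HepG2 carrying cis-regulated reporter constructs; data fitted bidirectionally relative to DMSO.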

The target in test [18] is Transcriptional activator Myb (Homo sapiens) (UniProt P10242). The test can be described thus: ATG_Myb_CIS: Attagene CIS-FACTORIAL HepG2 Assay for human Myeloblastosis (Myb) Proto-Oncogene Transcription Factor (AID 2282986). The following applies: HepG2 Attagene CIS-FACTORIAL Myb reporter transcription; actives raise or lower the signal. The method in brief: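 After 24 h of compound dosing, total RNA from transfected HepG2 cells is reverse-transcribed and the reporter sequences amplified, labeled and separated by capillary electrophoresis. Values come from bidirectional fitting against DMSO.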
Transcriptional activator Myb (Homo sapiens), sequence (P10242 whole entry, looked up): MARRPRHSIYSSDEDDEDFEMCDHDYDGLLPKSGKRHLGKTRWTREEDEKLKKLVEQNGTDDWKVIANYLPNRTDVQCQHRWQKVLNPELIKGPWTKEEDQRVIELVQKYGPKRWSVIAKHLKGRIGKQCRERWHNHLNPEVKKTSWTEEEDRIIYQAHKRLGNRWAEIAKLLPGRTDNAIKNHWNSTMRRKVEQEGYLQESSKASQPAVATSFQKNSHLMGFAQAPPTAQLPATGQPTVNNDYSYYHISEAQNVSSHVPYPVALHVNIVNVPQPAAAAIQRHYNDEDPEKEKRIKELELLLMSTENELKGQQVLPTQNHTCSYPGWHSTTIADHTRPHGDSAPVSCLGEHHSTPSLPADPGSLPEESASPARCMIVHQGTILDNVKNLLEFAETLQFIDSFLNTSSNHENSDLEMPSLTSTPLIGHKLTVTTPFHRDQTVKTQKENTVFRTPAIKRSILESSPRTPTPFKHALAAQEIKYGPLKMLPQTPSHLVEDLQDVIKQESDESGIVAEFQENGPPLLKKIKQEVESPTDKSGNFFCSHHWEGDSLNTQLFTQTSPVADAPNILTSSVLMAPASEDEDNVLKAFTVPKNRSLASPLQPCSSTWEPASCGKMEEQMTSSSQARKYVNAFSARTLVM

In test [19] the target is Myc proto-oncogene protein (Homo sapiens) (UniProt P01106). Nature of the test: ATG_Myc_CIS: Attagene CIS-FACTORIAL HepG2 Assay for human Myelocytomatosis (Myc) Proto-Oncogene Transcription Factor (AID 2282990). Conditions: HepG2, Attagene cis-reporter transcription factor activity; actives raise or lower the signal. Summed up:
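Transiently transfected HepG2 cells bearing cis-promoter reporter units for endogenous transcription factors; 24 h exposure. Reporter mRNA measured by RT-PCR, 6-FAM primer extension, HpaI cut and capillary electrophoresis; bidirectional fit relative to DMSO.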

A short description of test [20]: ATG_Oct_MLP_CIS: Attagene CIS-FACTORIAL HepG2 Assay for human Octamer-Binding Transcription Factor (Oct) (AID 2282993). Conditions: HepG2 Attagene cis-factorial Oct reporter, mRNA; actives raise or lower the signal. The method in brief: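 Using HepG2 cells bearing transfected cis-reporter constructs, mRNA induction was read after 24 h by fluorescent RT-PCR and capillary electrophoresis, with DMSO defining baseline for gain- or loss-of-signal fits.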

This note sets out measurements from PubChem BioAssay (EPA / NIEHS).

Active and inactive are the calls of the source. The calls were made as follows: active = hit-call score of the fitted dose curve at least 0.9, where 1 is the maximum; inactive = score below 0.9.

X-box-binding protein 1 (Homo sapiens), sequence (P17861 whole entry, looked up): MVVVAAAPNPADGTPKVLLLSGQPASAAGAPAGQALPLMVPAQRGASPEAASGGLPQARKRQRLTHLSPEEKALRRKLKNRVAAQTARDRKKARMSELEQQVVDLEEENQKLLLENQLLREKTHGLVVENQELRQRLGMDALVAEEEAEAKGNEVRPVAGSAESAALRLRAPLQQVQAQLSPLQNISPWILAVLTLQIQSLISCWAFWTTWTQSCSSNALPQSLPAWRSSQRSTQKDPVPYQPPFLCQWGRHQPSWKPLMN
Signal transducer and activator of transcription 3 (Homo sapiens), sequence (P40763 whole entry, looked up, the tested form may be a part): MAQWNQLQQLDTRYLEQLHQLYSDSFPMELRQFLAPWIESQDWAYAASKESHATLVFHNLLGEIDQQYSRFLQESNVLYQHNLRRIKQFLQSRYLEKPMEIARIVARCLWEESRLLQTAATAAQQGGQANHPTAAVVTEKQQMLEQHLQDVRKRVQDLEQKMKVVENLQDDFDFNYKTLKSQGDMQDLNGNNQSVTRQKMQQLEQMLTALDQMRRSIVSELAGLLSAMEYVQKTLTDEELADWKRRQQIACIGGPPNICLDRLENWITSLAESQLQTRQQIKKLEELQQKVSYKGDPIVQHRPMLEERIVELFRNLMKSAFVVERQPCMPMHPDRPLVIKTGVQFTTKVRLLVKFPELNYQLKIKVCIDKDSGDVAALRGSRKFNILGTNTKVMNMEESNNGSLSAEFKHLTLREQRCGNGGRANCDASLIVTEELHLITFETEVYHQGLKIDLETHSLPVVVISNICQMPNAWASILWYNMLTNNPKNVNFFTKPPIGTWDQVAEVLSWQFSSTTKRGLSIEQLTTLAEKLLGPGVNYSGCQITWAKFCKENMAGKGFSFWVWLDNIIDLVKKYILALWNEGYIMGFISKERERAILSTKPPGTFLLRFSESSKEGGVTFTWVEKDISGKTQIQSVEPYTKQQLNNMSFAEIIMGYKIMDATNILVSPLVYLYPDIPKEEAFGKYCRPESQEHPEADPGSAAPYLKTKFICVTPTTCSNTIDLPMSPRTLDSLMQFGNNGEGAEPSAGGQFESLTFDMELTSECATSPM
Transcription factor E2F1 (Homo sapiens), sequence (Q01094 whole entry, looked up): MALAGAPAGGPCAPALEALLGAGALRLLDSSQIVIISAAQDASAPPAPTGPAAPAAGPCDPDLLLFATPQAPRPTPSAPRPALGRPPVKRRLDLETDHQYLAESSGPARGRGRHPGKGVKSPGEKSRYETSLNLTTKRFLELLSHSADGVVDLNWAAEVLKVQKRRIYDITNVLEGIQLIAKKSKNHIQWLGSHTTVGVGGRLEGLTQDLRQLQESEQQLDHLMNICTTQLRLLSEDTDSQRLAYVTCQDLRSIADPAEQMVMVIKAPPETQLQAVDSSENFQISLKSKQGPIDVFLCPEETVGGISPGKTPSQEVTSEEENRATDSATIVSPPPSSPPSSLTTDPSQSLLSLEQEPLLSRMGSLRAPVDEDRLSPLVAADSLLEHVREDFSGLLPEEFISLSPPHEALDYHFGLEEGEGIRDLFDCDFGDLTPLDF
Myc proto-oncogene protein (Homo sapiens), sequence (P01106 whole entry, looked up): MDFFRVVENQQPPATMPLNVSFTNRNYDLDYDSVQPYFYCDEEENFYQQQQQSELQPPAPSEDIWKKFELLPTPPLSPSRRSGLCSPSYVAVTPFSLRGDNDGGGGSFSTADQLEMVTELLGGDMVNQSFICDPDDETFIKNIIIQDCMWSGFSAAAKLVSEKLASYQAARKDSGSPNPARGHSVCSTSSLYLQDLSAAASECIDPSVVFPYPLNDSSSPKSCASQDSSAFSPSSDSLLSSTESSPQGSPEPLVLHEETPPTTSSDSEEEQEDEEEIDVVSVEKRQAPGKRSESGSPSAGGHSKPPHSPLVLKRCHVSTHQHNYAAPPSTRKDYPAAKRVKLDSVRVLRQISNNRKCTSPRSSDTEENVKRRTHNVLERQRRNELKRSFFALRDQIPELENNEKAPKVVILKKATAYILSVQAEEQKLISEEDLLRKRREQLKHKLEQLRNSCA

By AC50 is commonly meant the midpoint of the concentration-response curve, whichever way the signal moves. On to `CCc1cc(C)cc(CC)c1-c1c(OC(=O)C(C)(C)C)n2n(c1=O)CCOCC2`, for which the result in [1], in test [2], in [3], in test [5], in [6] and in [7] was inactive. The compound was classed as inactive in test [8], in test [9], in test [11], in test [12], in test [13] and in [14]. In addition, the outcome in [15], in test [16], in test [17], in [18], in test [19] and in test [20] was inactive. Also, the AC50 was 25.8 µM (active) in test [4] and 9.48 µM (active) in test [10].

Turning to `c1ccc(P(c2ccccc2)c2ccccc2)cc1`, the outcome in test [1], in [3], in [4], in test [5], in [6] and in test [7] was inactive. For the same compound, the result in [8], in test [9], in test [11], in [12], in test [13] and in test [14] was inactive. The compound was called inactive in [16], in test [17], in test [18], in test [19] and in test [20]. The AC50 in test [2] was 31.5 µM (active); in test [10], 4.59 µM (active); in test [15], 158 µM (active).

`Oc1cc(Cl)ccc1Cl`: the result in [1], in test [2], in test [3], in [4], in test [5] and in [6] was inactive. Besides, the compound was called inactive in test [7], in test [8], in test [9], in [11], in test [12] and in [13]. The result in test [14], in test [15], in test [16], in [17], in [18] and in test [19] was inactive. The result in [20] was inactive. Moreover, the AC50 in test [10] was 27.6 µM (active).
